# Inconclusive results are not listed. Some structures have more than one record in an assay (separate samples or runs), and their calls can disagree. The source made the active and inactive calls. How the source made its calls, unless noted: active means hit-call score of the fitted dose curve at least 0.9, where 1 is the maximum; inactive means score below 0.9.
# How the values were obtained:
# [1] = CCTE_Shafer_MEA_dev_firing_rate_mean: CCTE's Neural Network Formation Assay for Mean Firing Rate, Shafer Lab (AID 2284031);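 on AC50: curve fitted for loss of firing so AC50 reflects decreased mean firing rate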
# How it was run: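 Primary rat cortical neurons on 48-well MEA plates, exposed from plating day 0 with dosing renewed on DIV 5 and 9. Mean well firing rate over active electrodes, recorded days 5, 7, 9, 12, summarised as trapezoidal AUC.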
# [2] = CCTE_Shafer_MEA_dev_per_burst_spike_percent: CCTE's Neural Network Formation Assay for Percent of Spikes in a Burst, Shafer Lab (AID 2284032);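 on AC50: fitted as a decrease in burst spike percentage below DMSO baseline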
# How it was run: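 Rat primary cortical neurons on 16-electrode MEA wells, dosed from plating day 0 for 12 days with renewal on DIV 5 and 9; spikes-in-bursts percentage averaged over bursting electrodes, collapsed as AUC across days 5, 7, 9, 12; loss direction versus DMSO.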
# [3] = CCTE_Shafer_MEA_dev_active_electrodes_number: CCTE's Neural Network Formation Assay for Number of Active Electrodes, Shafer Lab (AID 2284040; active means hit-call score of the fitted dose curve at least 0.9, where 1 is the maximum;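 on AC50: potency for loss of active electrodes versus DMSO so lower counts are hits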)
# How it was run: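 Primary rat cortical neurons on 16-electrode MEA wells, exposed from day 0 through day 12 with compound renewed at DIV 5 and 9 feeds. Active electrodes (mean firing ≥5 spikes/min) counted at DIV 5, 7, 9, 12; trapezoidal AUC across days, loss-of-signal versus DMSO.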
# [4] = target: Estrogen receptor (Homo sapiens) (UniProt P03372); experiment: CCTE_Deisenroth_AIME_384WELL_LUC_Active: CCTE's 384-well Estrogen Receptor Transactivation Assay with AIME metabolic competence (ERTA luciferase; metabolism positive), Deisenroth Lab (AID 2284030; active means hit-call score of the fitted dose curve at least 0.9, where 1 is the maximum)
# Sequence of Estrogen receptor (Homo sapiens) (P03372 whole entry, looked up): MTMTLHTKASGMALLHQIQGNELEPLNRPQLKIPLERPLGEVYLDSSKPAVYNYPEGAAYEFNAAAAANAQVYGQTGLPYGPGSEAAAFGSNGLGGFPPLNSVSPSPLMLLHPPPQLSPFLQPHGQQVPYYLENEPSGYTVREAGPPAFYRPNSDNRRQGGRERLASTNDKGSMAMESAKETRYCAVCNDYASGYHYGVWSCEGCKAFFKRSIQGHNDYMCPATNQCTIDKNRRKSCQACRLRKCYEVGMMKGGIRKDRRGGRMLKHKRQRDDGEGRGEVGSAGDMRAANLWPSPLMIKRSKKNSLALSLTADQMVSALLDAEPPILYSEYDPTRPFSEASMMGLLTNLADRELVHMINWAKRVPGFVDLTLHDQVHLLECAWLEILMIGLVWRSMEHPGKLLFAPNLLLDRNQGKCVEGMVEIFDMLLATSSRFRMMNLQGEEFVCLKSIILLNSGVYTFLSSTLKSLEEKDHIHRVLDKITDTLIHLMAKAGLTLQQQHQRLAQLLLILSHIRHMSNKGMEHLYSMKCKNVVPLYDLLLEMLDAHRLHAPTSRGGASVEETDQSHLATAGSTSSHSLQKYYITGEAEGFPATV
# How it was run: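 In this metabolism-positive format, a 2-hour exposure to alginate-immobilized rat S9 precedes a 24 hour luciferase transactivation readout in VM7Luc4E2 cells. Dosing spans 10 concentrations from 0.002 to 200 uM.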
# [5] = target: Estrogen receptor (Homo sapiens) (UniProt P03372); experiment: CCTE_Deisenroth_AIME_384WELL_LUC_Inactive: CCTE's 384-well Estrogen Receptor Transactivation Assay without AIME metabolic competence (ERTA luciferase; metabolism negative), Deisenroth Lab (AID 2284038; active means hit-call score of the fitted dose curve at least 0.9, where 1 is the maximum;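 further: VM7Luc4E2 breast cells given medium preincubated 2 h with S9-free microspheres; hits raise estrogen receptor luciferase signal so potencies reflect agonists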)
# How it was run: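 Metabolism-negative mode: chemicals (10-point, 0.002–200 uM) held 2 h with alginate-water microspheres, then conditioned medium applied to VM7Luc4E2 cells for 24 h. Luciferase induction referenced to 17beta-estradiol.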
# [6] = CCTE_Deisenroth_AIME_384WELL_CTox_Inactive: Cytotoxicity Assessment (CTOX) in CCTE's 384-well Estrogen Receptor Transactivation Assay without AIME metabolic competence (metabolism negative), Deisenroth Lab (AID 2284039; active means hit-call score of the fitted dose curve at least 0.9, where 1 is the maximum;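 further: cell viability via live-cell protease substrate cleaved to fluorescent probe; cells exposed 24 h to medium preincubated 2 h with alginate-water beads without S9; loss of fluorescence signal means loss of viability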)
# How it was run: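 VM7Luc4E2 cells, metabolism-negative arm: test chemicals (0.002–200 uM, 10 points) pre-incubated 2 h with alginate-water microspheres, then medium transferred to cells for 24 h. Viability read as protease-substrate cleavage to fluorescent probe; loss-of-signal, bidirectional fitting.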
# [7] = target: Estrogen receptor (Homo sapiens) (UniProt P03372); experiment: CCTE_Deisenroth_AIME_384WELL_LUC_Shift: CCTE's 384-well Estrogen Receptor Transactivation Assay with AIME metabolic competence data shift (ERTA luciferase; difference in metabolism positive and negative), Deisenroth Lab (AID 2284041);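 further: shift is response with S9 minus without S9 so positive means metabolism raised ER signal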
# How it was run: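 Test chemicals (0.002–200 uM, 10-point) were pre-incubated 2 h with alginate microspheres containing phenobarbital/beta-naphthoflavone-induced male Sprague Dawley rat liver S9 or water, then medium was transferred to VM7Luc4E2 cells for 24 h luciferase readout; shift = S9-positive minus S9-negative normalized response.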
# [8] = CCTE_Shafer_MEA_acute_cross_correlation_HWHM: CCTE's Neural Acute Assay for Cross Correlation at Half Width at Half Maximum, Shafer Lab (AID 2284026);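 further: spontaneous network firing of rat primary cortical neurons on multiwell microelectrode arrays; percent change per well from pre-dose baseline in spike cross-correlogram half width; hits are a decrease in cross-correlogram half width relative to DMSO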
# How it was run: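 Primary cortex (rat), MEA, DIV 13/15; compound 0.03-40 uM; 40 min pre + 40 min post at 37 C; spike threshold 8x rms; wells need ≥10 active electrodes; endpoint = % change in cross-correlogram HWHM vs baseline, DMSO negative control.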
# [9] = CCTE_Shafer_MEA_acute_synchrony_index: CCTE's Neural Acute Assay for Synchrony, Shafer Lab (AID 2284027);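 further: network synchrony index of spontaneous spiking in primary rat cortical neurons on MEAs; fitted for loss of signal so actives lower synchrony relative to DMSO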
# How it was run: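 Primary rat cortical neurons on 48-well MEAs, dosed at 0.03–40 uM on DIV 13 or 15. Spikes are recorded for 40 min at 37C before and after exposure, and synchrony index (0–1) is expressed as percent change from baseline per well.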
# [10] = CCTE_Deisenroth_AIME_384WELL_CTox_Active: Cytotoxicity Assessment (CTOX) in CCTE's 384-well Estrogen Receptor Transactivation Assay with AIME metabolic competence (metabolism positive), Deisenroth Lab (AID 2284037; active means hit-call score of the fitted dose curve at least 0.9, where 1 is the maximum;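 further: chemicals first conditioned 2 h by alginate-bound induced rat liver S9 before cells; activity means signal loss indicating cell death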)
# How it was run: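 Cytotoxicity in VM7Luc4E2 breast cells, 24 hour, measured as protease-substrate fluorescence loss, after 2-hour metabolic conditioning with induced rat hepatic S9 in alginate microspheres. Concentrations 0.002 - 200 uM, 10 points, bidirectional fitting.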
smiles,measurement,setting,value
OCC(F)(F)C(F)(F)C(F)(F)C(F)(F)C(F)(F)C(F)F,outcome,[1],inactive
same,outcome,[2],inactive
same,outcome,[3],inactive
CCCCCCC(C)OC(=O)CCCCC(=O)OC(C)CCCCCC (stereo not drawn),outcome,[4],inactive
same,outcome,[5],inactive
same,outcome,[6],inactive
same,outcome,[7],inactive
FC(F)(F)C(F)(F)C(F)(F)C(F)(F)C(F)(F)CCI,outcome,[1],inactive
same,AC50,[2],22.2 µM (active)
same,AC50,[3],15 µM (active)
O=C(O)C(F)(F)C(F)(F)C(F)(F)F,outcome,[1],inactive
same,outcome,[2],inactive
same,outcome,[3],inactive
CCCCC(CC)COP(=O)(O)OCC(CC)CCCC (stereo not drawn),outcome,[8],inactive
same,outcome,[9],inactive
O=C(O)C(F)(F)C(F)(F)C(F)(F)C(F)(F)C(F)(F)C(F)(F)C(F)(F)C(F)(F)C(F)(F)C(F)F,outcome,[1],inactive
same,outcome,[2],inactive
O=P(O)(O)OCCC(F)(F)C(F)(F)C(F)(F)C(F)(F)C(F)(F)C(F)(F)F,outcome,[1],inactive
same,outcome,[2],inactive
same,outcome,[3],inactive
OCC(F)(F)C(F)(F)C(F)(F)F,outcome,[1],inactive
same,outcome,[2],inactive
same,outcome,[3],inactive
OCC(F)(F)C(F)(F)C(F)(F)C(F)F,outcome,[1],inactive
same,outcome,[2],inactive
same,outcome,[3],inactive
C=CC(=O)OCC(F)(F)C(F)(F)C(F)(F)C(F)(F)COC(=O)C=C,AC50,[1],4.34 µM (active)
same,AC50,[2],4.76 µM (active)
same,AC50,[3],4.2 µM (active)
NC(=O)C(F)(F)C(F)(F)C(F)(F)C(F)(F)F,outcome,[1],inactive
same,outcome,[2],inactive
COC(=O)CCC(F)(F)C(F)(F)C(F)(F)C(F)(F)F,outcome,[1],inactive
same,outcome,[2],inactive
Cc1ccc(S(=O)(=O)OCC(F)(F)C(F)(F)C(F)(F)C(F)(F)C(F)(F)C(F)F)cc1,outcome,[1],inactive
same,outcome,[2],inactive
CC/C=C\CCOC(C)=O,outcome,[4],inactive
same,outcome,[10],inactive
same,outcome,[6],inactive
same,outcome,[7],inactive
O=C(O)C=C(C(F)(F)F)C(F)(F)F,outcome,[1],inactive
same,outcome,[2],inactive
same,outcome,[3],inactive
CNC(=S)NC,outcome,[4],inactive
same,outcome,[5],inactive
same,outcome,[6],inactive
same,outcome,[7],inactive
OC[C@@H](O)[C@@H](O)[C@H](O)[C@@H](O)CO,outcome,[1],inactive
same,outcome,[2],inactive
same,outcome,[3],inactive
CC(CCl)OP(=O)(OC(C)CCl)OC(C)CCl (stereo not drawn),outcome,[1],inactive
same,outcome,[2],inactive
same,AC50,[3],50 µM (active)
same,outcome,[3],inactive
O=C(O)C(F)(F)C(F)(F)C(F)F,outcome,[1],inactive
same,outcome,[2],inactive
same,outcome,[3],inactive
N=C(N)C(F)(F)C(F)(F)C(F)(F)C(F)(F)C(F)(F)C(F)(F)C(F)(F)F,outcome,[1],inactive
same,outcome,[2],inactive
same,outcome,[3],inactive
O=S(=O)(OCC(F)F)C(F)(F)F,outcome,[1],inactive
same,outcome,[2],inactive
same,outcome,[3],inactive
OCCCC(F)(F)C(F)(F)C(F)(F)F,outcome,[1],inactive
same,outcome,[2],inactive
same,outcome,[3],inactive
O=S(=O)(OCCOC(F)(F)F)C(F)(F)F,outcome,[1],inactive
same,outcome,[2],inactive
same,outcome,[3],inactive
FC(F)(F)C(F)(F)C(F)(F)C(F)(F)C(F)(F)C(F)(F)CC1CO1 (stereo not drawn),outcome,[1],inactive
same,outcome,[2],inactive
CCN(Cc1cccc(S(=O)(=O)O)c1)c1ccc(C(=C2C=CC(=[N+](CC)Cc3cccc(S(=O)(=O)O)c3)C=C2)c2ccc(O)cc2S(=O)(=O)[O-])cc1,AC50,[10],124 µM (active)
same,AC50,[6],100 µM (active)
same,outcome,[7],inactive
FC(F)(F)C(F)(F)CNCC(F)(F)C(F)(F)F,outcome,[1],inactive
same,outcome,[2],inactive
same,outcome,[3],inactive
CC(C)(C)C(=O)CC(=O)C(F)(F)C(F)(F)C(F)(F)F,outcome,[1],inactive
same,AC50,[2],23.5 µM (active)
same,AC50,[3],25.2 µM (active)
CCCCCCOC(=O)c1ccccc1O,outcome,[8],inactive
same,outcome,[9],inactive
O=C(O)C(F)(F)C(F)(F)C(F)(F)C(F)(F)C(F)(F)C(F)(F)C(F)(F)C(F)(F)Cl,outcome,[1],inactive
same,outcome,[2],inactive
same,outcome,[3],inactive
C(=C(c1ccccc1)c1ccccc1)c1ccccc1,AC50,[4],4.42 µM (active)
same,AC50,[5],9.48 µM (active)
same,outcome,[6],inactive
same,AC50,[7],0.869 µM (active)
